Results filed as inconclusive are left out. The source made the active and inactive calls. Rule for the calls, unless noted: active = hit-call score of the fitted dose curve at least 0.9, where 1 is the maximum; inactive = score below 0.9.
Assays:
[1] = molecular target: Aryl hydrocarbon receptor (Homo sapiens) (UniProt P35869); test: ATG_Ahr_CIS: Attagene CIS-FACTORIAL HepG2 Assay for human Aryl Hydrocarbon Receptor (Ahr) (AID 2282930); details: HepG2 AhR cis-factorial reporter transcription; actives raise or lower the signal
Outline: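 HepG2, transient MRTU (cis) transfection, 24 h exposure. RNA → cDNA → PCR → 6-FAM primer extension → HpaI 2 h 37 C → CE. Fit: bidirectional, DMSO baseline.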

[2] = ATG_AP_1_CIS: Attagene CIS-FACTORIAL HepG2 Assay for human Activator Protein 1 (AP-1) (AID 2282931); details: HepG2 Attagene cis-factorial AP-1 reporter mRNA; actives raise or lower the signal
Outline: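 Multiplexed HepG2 reporter assay, 24 h dosing. mRNA induction detected by RT-PCR plus capillary electrophoresis. Activity fitted in both directions against DMSO.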

[3] = ATG_BRE_CIS: Attagene CIS-FACTORIAL HepG2 Assay for human Bone Morphogenetic Protein (BMP) Response Element (BRE) (AID 2282933); details: HepG2 BMP response element reporter, Attagene transcription factor profiling; actives raise or lower the signal
Outline: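 Gain- or loss-of-signal was derived by bidirectional fitting against DMSO controls. The signal came from reporter mRNA, measured by RT-PCR and capillary electrophoresis, in HepG2 cells transiently carrying multiple reporter units and dosed for 24 h.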

[4] = molecular target: Paired box protein Pax-6 (Homo sapiens) (UniProt P26367); test: ATG_Pax6_CIS: Attagene CIS-FACTORIAL HepG2 Assay for human Paired Box 6 (PAX6) (AID 2282956); details: HepG2 CIS-FACTORIAL PAX6 reporter transcription, RNA readout; actives raise or lower the signal
Outline: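 Multiplexed cis-reporter HepG2 system; 24 h treatment; reporter mRNA read by RT-PCR/CE fluorescence; bidirectional fit vs DMSO.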

[5] = ATG_RORE_CIS: Attagene CIS-FACTORIAL HepG2 Assay for human RAR-related Orphan Receptor Element (RORE) (AID 2282959); details: HepG2 Attagene cis-factorial RORE reporter, mRNA; actives raise or lower the signal
Outline: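 Endogenous factor activity at a cis response element is read as reporter transcript levels in HepG2 cells, 24 h post-dose. Transcripts are quantified by RT-PCR with capillary electrophoresis, and data fitted in both directions against DMSO.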

[6] = ATG_TAL_CIS: Attagene CIS-FACTORIAL HepG2 Assay for human TAL Basal Promoter (AID 2282966); details: HepG2 Attagene cis-factorial TAL promoter reporter; actives raise or lower the signal;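 note: background control endpoint measuring basal TAL promoter reporter mRNA not a specific factor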
Outline: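 Fluorescence of labelled reporter cDNA fragments, resolved by capillary electrophoresis, gave the readout. Human HepG2 liver cells carried transiently transfected cis-element reporter units and were treated for 24 hours; activity was fitted bidirectionally against DMSO.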

[7] = ATG_TGFb_CIS: Attagene CIS-FACTORIAL HepG2 Assay for human Transforming Growth Factor (TGF) (AID 2282967); details: HepG2 Attagene CIS TGFb reporter, mRNA transcription; actives raise or lower the signal
Outline: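 Transcript-level reporter readout: HepG2 transfectants, 24 h exposure, RNA to cDNA, reporter-specific PCR, fluorescent primer extension, capillary sizing against ROX standards. Gain- or loss-of-signal relative to DMSO.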

[8] = ATG_VDRE_CIS: Attagene CIS-FACTORIAL HepG2 Assay for human Vitamin D Receptor Element (VDRE) (AID 2282968); details: HepG2 VDRE cis-reporter transcription, actives raise or lower the signal
Outline: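 In transiently transfected HepG2 liver cells, gain or loss of reporter mRNA after 24 h exposure is scored relative to DMSO, using fluorescence detection by capillary electrophoresis of RT-PCR products.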

[9] = molecular target: X-box-binding protein 1 (Homo sapiens) (UniProt P17861); test: ATG_Xbp1_CIS: Attagene CIS-FACTORIAL HepG2 Assay for human X-box Binding Protein 1 (XBP1) (AID 2282972); details: HepG2 XBP1 cis-element reporter, Attagene multiplex; actives raise or lower the signal
Outline: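 Fluorescence-labelled cDNA fragments from reporter transcripts, separated by capillary electrophoresis, give the signal. Source: HepG2 cells transfected with promoter-driven reporter units, harvested 24 h post-dose. DMSO served as reference for bidirectional curve fitting.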

[10] = ATG_M_32_TRANS: Attagene TRANS-FACTORIAL HepG2 Assay for M32 Transcription Factor (Internal Marker) (AID 2282984; active = hit-call score of the fitted dose curve at least 0.9, where 1 is the maximum;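 note: transcript level of a background control reporter unit measured by RT-PCR and capillary electrophoresis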); details: HepG2 Attagene TRANS M32 internal marker reporter
Outline: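 Using transiently transfected HepG2 cells exposed to test chemicals for 24 h, reporter transcripts are converted to labelled cDNA fragments and quantified by capillary electrophoresis. DMSO defines the activity baseline.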

[11] = ATG_NFI_CIS: Attagene CIS-FACTORIAL HepG2 Assay for human Nuclear Factor I (NFI) (AID 2282989); details: HepG2 cis-regulatory reporter, NFI response element transcription; actives raise or lower the signal
Outline: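 After transient transfection of HepG2 with cis-promoter reporter constructs and 24 h dosing, RNA is reverse-transcribed, amplified, 6-FAM end-labelled and HpaI-digested before capillary analysis. Bidirectional curve fitting against DMSO.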

[12] = molecular target: Myc proto-oncogene protein (Homo sapiens) (UniProt P01106); test: ATG_Myc_CIS: Attagene CIS-FACTORIAL HepG2 Assay for human Myelocytomatosis (Myc) Proto-Oncogene Transcription Factor (AID 2282990); details: HepG2, Attagene cis-reporter transcription factor activity; actives raise or lower the signal
Outline: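 Cells of the HepG2 human liver line bear multiple cis-driven reporter transcription units. Reporter mRNA after 24 h exposure is reverse-transcribed, amplified, labelled and resolved by capillary electrophoresis, with gain- or loss-of-signal fitting relative to DMSO.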

[13] = ATG_NF_kB_CIS: Attagene CIS-FACTORIAL HepG2 Assay for human Nuclear Factor Kappa B (NF-kB) (AID 2282991); details: HepG2 Attagene cis-factorial NF-kB reporter mRNA; actives raise or lower the signal
Outline: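 Measures mRNA induction of an NF-kB-responsive cis-element reporter in HepG2 cells transfected with multiple reporter units, sampled 24 h post-dosing; quantified by fluorescence after RT-PCR and capillary electrophoresis, fitted for activation or inhibition against DMSO.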

[14] = ATG_NRF2_ARE_CIS: Attagene CIS-FACTORIAL HepG2 Assay for human Nuclear Factor Erythroid 2 Related Factor 2 (NFR2) response to Antioxidant Response Elements (ARE) (AID 2282992); details: HepG2 Attagene ARE/NRF2 reporter, transcription factor activity; actives raise or lower the signal
Outline: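 Multiplexed reporter mRNA profiling in HepG2 after a 24 h chemical exposure. Curves fitted in both directions relative to DMSO negative control.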

[15] = ATG_Oct_MLP_CIS: Attagene CIS-FACTORIAL HepG2 Assay for human Octamer-Binding Transcription Factor (Oct) (AID 2282993); details: HepG2 Attagene cis-factorial Oct reporter, mRNA; actives raise or lower the signal
Outline: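 Cells of the HepG2 line express promoter-controlled reporter sequences whose mRNA levels, after 24 h treatment, are measured by RT-PCR and capillary electrophoresis. Increases and decreases are scored relative to DMSO.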

[16] = molecular target: Cellular tumor antigen p53 (Homo sapiens) (UniProt P04637); test: ATG_p53_CIS: Attagene CIS-FACTORIAL HepG2 Assay for human p53 Transcription Factor (AID 2282994); details: HepG2 p53 cis-element reporter, Attagene mRNA; actives raise or lower the signal
Outline: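 Multiplexed reporter mRNA assay in human HepG2 liver cells; cis-regulated units report endogenous factor activity. Values come from bidirectional curve fitting against DMSO negative control after 24 h treatment.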

[17] = molecular target: Peroxisome proliferator-activated receptor gamma (Homo sapiens) (UniProt P37231); test: ATG_PPARg_TRANS: Attagene TRANS-FACTORIAL HepG2 Assay for human Peroxisome Proliferator-activated Receptor-gamma (PPARg) (AID 2283007; active = hit-call score of the fitted dose curve at least 0.9, where 1 is the maximum)
Outline: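 Gain-of-signal endpoint relative to DMSO, derived from reporter mRNA levels quantified by RT-PCR and capillary electrophoresis. Cells were HepG2 transiently expressing a chimeric NR-Gal4 construct with GAL4-UAS reporters, exposed to chemicals for 24 h.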

[18] = molecular target: Nuclear receptor subfamily 1 group I member 2 (Homo sapiens) (UniProt O75469); test: ATG_PXR_TRANS: Attagene TRANS-FACTORIAL HepG2 Assay for human Pregnane X Receptor (PXR) (AID 2283008; active = hit-call score of the fitted dose curve at least 0.9, where 1 is the maximum)
Outline: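 Measures mRNA induction of a GAL4-UAS-driven reporter in human HepG2 cells transiently expressing PXR fused to Gal4, following 24 h treatment. DMSO served as negative control and baseline.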

[19] = ATG_GLI_CIS: Attagene CIS-FACTORIAL HepG2 Assay for human Zinc Finger Protein GLI1 (AID 2282945); details: HepG2, Attagene cis-factorial reporter mRNA, GLI element; actives raise or lower the signal
Outline: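 Bidirectional curve fits relative to DMSO, using reporter mRNA levels from RT-PCR plus capillary electrophoresis. Cells were HepG2 transiently carrying cis-regulated reporter constructs, harvested 24 h after dosing.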

[20] = ATG_XTT_Cytotoxicity: Cytotoxicity Assessment in the Attagene TRANS-FACTORIAL HepG2 Assay (AID 2283584; active = hit-call score of the fitted dose curve at least 0.9, where 1 is the maximum;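 for AC50: cells exposed to compound for 24 h before reading; active means loss of viability signal versus DMSO baseline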)
Outline: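 Cells: human HepG2, transiently transfected with MRTU reporter constructs. Exposure 24 h. Readout: XTT, cell number. Baseline/neg ctrl DMSO; loss-of-signal scored.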

Measured: AC50

Chain of Paired box protein Pax-6 (Homo sapiens) (P26367 whole entry, looked up): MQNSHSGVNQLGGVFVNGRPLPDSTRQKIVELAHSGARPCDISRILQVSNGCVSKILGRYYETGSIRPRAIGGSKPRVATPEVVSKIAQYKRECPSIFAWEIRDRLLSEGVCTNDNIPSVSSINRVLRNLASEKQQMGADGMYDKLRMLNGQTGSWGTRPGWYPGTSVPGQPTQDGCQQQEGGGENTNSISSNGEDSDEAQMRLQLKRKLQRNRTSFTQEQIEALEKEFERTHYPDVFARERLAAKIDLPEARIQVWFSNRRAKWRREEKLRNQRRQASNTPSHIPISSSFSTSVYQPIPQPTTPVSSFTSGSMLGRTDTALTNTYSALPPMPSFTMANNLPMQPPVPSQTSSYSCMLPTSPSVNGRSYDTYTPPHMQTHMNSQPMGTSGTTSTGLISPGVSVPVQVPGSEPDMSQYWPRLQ
Chain of Peroxisome proliferator-activated receptor gamma (Homo sapiens) (P37231 whole entry, looked up, the tested form may be a part): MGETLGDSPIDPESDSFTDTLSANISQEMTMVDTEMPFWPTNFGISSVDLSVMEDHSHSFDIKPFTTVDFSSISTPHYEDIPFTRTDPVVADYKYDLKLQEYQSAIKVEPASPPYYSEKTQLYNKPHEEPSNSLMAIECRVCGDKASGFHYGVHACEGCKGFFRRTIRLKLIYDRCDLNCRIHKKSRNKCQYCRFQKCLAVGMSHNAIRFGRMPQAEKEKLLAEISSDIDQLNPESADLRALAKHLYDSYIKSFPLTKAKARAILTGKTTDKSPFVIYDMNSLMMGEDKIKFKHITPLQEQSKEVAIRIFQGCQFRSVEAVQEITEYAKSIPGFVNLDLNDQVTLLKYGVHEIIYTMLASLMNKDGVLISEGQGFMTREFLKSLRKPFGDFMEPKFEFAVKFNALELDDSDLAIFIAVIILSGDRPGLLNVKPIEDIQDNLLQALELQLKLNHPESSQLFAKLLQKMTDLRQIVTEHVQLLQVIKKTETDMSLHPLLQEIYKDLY
Chain of Aryl hydrocarbon receptor (Homo sapiens) (P35869 whole entry, looked up): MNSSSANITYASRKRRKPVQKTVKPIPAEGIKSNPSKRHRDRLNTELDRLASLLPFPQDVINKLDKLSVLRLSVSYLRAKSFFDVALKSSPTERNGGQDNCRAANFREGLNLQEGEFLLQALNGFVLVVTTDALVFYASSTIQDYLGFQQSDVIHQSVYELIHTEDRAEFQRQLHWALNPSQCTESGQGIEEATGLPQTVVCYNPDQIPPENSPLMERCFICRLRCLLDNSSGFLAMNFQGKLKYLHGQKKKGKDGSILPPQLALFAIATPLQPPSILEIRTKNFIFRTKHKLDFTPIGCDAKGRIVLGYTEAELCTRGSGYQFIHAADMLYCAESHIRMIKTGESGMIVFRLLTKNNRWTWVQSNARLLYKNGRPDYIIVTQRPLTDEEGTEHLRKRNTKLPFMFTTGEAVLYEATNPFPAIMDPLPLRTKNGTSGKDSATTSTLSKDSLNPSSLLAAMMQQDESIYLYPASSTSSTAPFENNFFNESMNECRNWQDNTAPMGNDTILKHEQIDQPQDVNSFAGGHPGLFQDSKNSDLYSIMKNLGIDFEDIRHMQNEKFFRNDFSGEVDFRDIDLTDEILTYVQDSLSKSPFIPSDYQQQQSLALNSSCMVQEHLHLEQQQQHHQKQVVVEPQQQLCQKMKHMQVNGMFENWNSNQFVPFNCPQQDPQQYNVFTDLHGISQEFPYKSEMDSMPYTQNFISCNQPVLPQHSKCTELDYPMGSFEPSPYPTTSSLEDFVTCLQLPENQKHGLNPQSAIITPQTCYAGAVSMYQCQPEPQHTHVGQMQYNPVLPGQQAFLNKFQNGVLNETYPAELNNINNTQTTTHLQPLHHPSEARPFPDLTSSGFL
Chain of Myc proto-oncogene protein (Homo sapiens) (P01106 whole entry, looked up): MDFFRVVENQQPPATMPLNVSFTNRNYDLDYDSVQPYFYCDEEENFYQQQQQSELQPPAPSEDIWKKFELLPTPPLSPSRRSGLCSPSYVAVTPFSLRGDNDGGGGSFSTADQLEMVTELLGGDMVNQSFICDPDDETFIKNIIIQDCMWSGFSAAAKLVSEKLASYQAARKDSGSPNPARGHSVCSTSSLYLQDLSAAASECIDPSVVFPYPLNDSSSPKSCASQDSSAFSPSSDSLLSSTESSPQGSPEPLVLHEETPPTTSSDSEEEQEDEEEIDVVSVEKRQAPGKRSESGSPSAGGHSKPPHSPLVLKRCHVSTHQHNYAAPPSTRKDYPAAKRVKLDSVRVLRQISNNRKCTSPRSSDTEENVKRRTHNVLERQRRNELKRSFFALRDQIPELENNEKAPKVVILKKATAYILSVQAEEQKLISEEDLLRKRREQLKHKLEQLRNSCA
Chain of X-box-binding protein 1 (Homo sapiens) (P17861 whole entry, looked up, the tested form may be a part): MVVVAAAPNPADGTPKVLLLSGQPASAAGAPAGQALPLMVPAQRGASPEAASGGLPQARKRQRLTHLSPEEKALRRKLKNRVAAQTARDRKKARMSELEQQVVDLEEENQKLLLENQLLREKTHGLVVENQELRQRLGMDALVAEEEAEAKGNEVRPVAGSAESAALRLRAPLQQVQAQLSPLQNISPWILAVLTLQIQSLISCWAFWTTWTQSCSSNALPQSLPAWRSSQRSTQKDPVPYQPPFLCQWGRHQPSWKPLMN
Chain of Cellular tumor antigen p53 (Homo sapiens) (P04637 whole entry, looked up): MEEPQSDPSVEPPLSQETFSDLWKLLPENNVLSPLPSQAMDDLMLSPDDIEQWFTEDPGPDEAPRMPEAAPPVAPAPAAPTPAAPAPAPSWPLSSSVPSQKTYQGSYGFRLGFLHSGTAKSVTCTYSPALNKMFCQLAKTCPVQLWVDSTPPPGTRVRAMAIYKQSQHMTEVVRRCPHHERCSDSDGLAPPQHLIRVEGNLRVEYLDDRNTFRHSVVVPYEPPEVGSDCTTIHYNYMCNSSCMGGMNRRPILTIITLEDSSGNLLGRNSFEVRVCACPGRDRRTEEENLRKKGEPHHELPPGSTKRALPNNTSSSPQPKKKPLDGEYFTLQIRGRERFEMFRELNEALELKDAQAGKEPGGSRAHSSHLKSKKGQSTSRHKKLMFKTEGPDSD
Chain of Nuclear receptor subfamily 1 group I member 2 (Homo sapiens) (O75469 whole entry, looked up, the tested form may be a part): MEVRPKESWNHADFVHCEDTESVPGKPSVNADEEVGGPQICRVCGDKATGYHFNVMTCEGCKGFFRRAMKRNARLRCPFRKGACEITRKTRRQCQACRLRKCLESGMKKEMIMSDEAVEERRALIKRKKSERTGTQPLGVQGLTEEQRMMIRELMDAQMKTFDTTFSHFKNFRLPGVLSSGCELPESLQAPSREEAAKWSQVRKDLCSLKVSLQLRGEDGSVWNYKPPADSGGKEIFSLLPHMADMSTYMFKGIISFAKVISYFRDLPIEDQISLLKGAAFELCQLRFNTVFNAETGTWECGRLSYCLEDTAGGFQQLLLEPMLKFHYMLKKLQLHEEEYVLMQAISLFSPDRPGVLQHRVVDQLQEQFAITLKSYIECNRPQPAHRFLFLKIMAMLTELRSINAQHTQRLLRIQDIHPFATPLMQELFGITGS

COc1cc(OC)nc(Oc2cccc(Oc3nc(OC)cc(OC)n3)c2C(=O)O)n1
active: [1] 57.5 µM
not listed: [19] | [20]
inactive: all other assays above

Oc1ccc(C2(c3ccc(O)cc3)c3ccccc3-c3ccccc32)cc1
inactive: [1] | [2] | [3] | [6] | [10] | [12] | [13] | [14] | [17]
active: [19] 19.1 µM | [4] 14.9 µM | [5] 18.6 µM | [8] 5 µM | [9] 13.6 µM | [11] 17.6 µM | [15] 9.82 µM | [16] 17.2 µM | [18] 0.384 µM | [20] 34.9 µM

O=P(O)(Oc1ccccc1)Oc1ccccc1
inactive: all assays above

CC1(C)CC(=O)CC(C)(C)N1[O]
active: [14] 19.8 µM
not listed: [3] | [7]
inactive: all other assays above

O=CNC(N1CCN(C(NC=O)C(Cl)(Cl)Cl)CC1)C(Cl)(Cl)Cl (configuration not stated)
active: [8] 15.3 µM | [16] 148 µM | [18] 6.57 µM
inactive: all other assays above

CC(=O)/C=C/c1ccccc1
active: [2] 86.4 µM | [3] 50 µM | [4] 69 µM | [8] 31.6 µM | [14] 33 µM | [17] 32.1 µM
not listed: [7] | [16] | [20]
inactive: all other assays above

CC(C)CCCCCCCOP(=O)(Oc1ccccc1)Oc1ccccc1
active: [2] 33.3 µM | [8] 1.66 µM | [14] 19.5 µM | [17] 7.95 µM | [18] 0.711 µM
inactive: all other assays above

From PubChem BioAssay (EPA / NIEHS)
